Reference: PubChem BioAssay AID1159580 (chemical genetic matrix, 2015)
Where “and” joins values, the source holds several entries; their conditions need not be identical. Equal values may be shown once. In all, about 5,500 compounds went through this assay and about 2,000 (36%) were called active. Another 18% or so got no clear call; they are omitted. Rule as the data show it: active = normalized growth mostly below about 0.91 (no sharp cut-off); inconclusive = no clear call, values can overlap the other calls; inactive = mostly above about 0.92. This is one part of the list.

Assay: chemical genetic growth profiling, strain panel (AID 1159580);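 also: tested at 20 µM; growth read once vehicle control cultures reached saturation at 30 °C; 1 = growth at the plate median or of vehicle wells; lower values mean less growth of the strain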
Conditions: S. cerevisiae deletion strains, growth OD

Measured: normalized growth

C[C@@H]1C(=O)O[C@H]2[C@H]1CC[C@@]1(C)C=CC(=O)[C@@]3(C)O[C@@]213
inactive: locus YAL013W, strain DEP1, active compounds read low 1 | locus YAL021C, strain ccr4, active compounds read low 1.01 | locus YAL026C, strain drs2, active compounds read low 1.02 | locus YAL030W, strain snc1, active compounds read low 1.01 | locus YBL061C, strain skt5, active compounds read low 1.01 | locus YBR009C, strain hhf1, active compounds read low 1.01 | locus YBR021W, strain FUR4, active compounds read low 1 | locus YBR023C, strain chs3, active compounds read low 1.02 | locus YBR171W, strain sec66, active compounds read low 1.02 | locus YBR229C, strain ROT2, active compounds read low 1.01 | locus YBR231C, strain swc5, active compounds read low 1.02 | locus YBR279W, strain paf1, active compounds read low 1.01 | locus YCL011C, strain gbp2, active compounds read low 1.01 | locus YCL016C, strain dcc1, active compounds read low 1 | locus YCL029C, strain bik1, active compounds read low 1.04 | locus YCL069W, strain vba3, active compounds read low 1.03 | locus YCR088W, strain abp1, active compounds read low 1.01 | locus YDL005C, strain med2, active compounds read low 1.02 | locus YDL035C, strain GPR1, active compounds read low 1.02 | locus YDL040C, strain nat1, active compounds read low 1 | locus YDL074C, strain BRE1, active compounds read low 1.02 | locus YDL101C, strain DUN1, active compounds read low 1.01 | locus YDL134C, strain PPH21, active compounds read low 0.993 | locus YDL185W, strain tfp1, active compounds read low 0.986 | locus YDL192W, strain arf1, active compounds read low 1.01 | locus YDR001C, strain nth1, active compounds read low 1.01 | locus YDR069C, strain doa4, active compounds read low 1.03 | locus YDR101C, strain arx1, active compounds read low 1.01 | locus YDR137W, strain rgp1, active compounds read low 0.982 | locus YDR150W, strain NUM1, active compounds read low 1.01 | locus YDR159W, strain sac3, active compounds read low 1.06 | locus YDR162C, strain NBP2, active compounds read low 1.02 | locus YDR195W, strain ref2 1.01 | locus YDR297W, strain sur2, active compounds read low 1 | locus YDR318W, strain mcm21, active compounds read low 1.02 | locus YDR334W, strain swr1, active compounds read low 1.02 | locus YDR335W, strain msn5, active compounds read low 1.01 | locus YDR388W, active compounds read low 1.01 | locus YDR392W, strain spt3, active compounds read low 0.996 | locus YDR502C, strain sam2, active compounds read low 1.02 | locus YEL003W, strain gim4, active compounds read low 1.01 | locus YEL037C, strain rad23, active compounds read low 1.02 | locus YEL061C, strain CIN8 (second series), active compounds read low 1.01 | locus YEL061C, strain CIN8, active compounds read low 1.01 | locus YER015W, strain faa2, active compounds read low 1.02 | locus YER016W, strain bim1, active compounds read low 1.01 | locus YER110C, active compounds read low 1.01 | locus YER111C, strain swi4, active compounds read low 1.02 | locus YER155C, strain BEM2 (second series), active compounds read low 1.03 | locus YER155C, strain BEM2, active compounds read low 0.996 | locus YER167W, strain BCK2, active compounds read low 1.02 | locus YFR010W, strain ubp6, active compounds read low 1.06 | locus YGL078C, strain dbp3, active compounds read low 1.03 | locus YGL086W, strain mad1, active compounds read low 1.02 | locus YGL167C, strain pmr1, active compounds read low 1.02 | locus YGL173C, strain kem1, active compounds read low 1.02 | locus YGL227W, strain vid30, active compounds read low 1.02 | locus YGL240W, strain doc1, active compounds read low 1.01 | locus YGL248W, strain PDE1, active compounds read low 1.02 | locus YGL253W, strain hxk2, active compounds read low 1.05 | locus YGR078C, strain PAC10, active compounds read low 1.02 | locus YGR135W, strain pre9, active compounds read low 1.03 | locus YGR229C, strain SMI1, active compounds read low 1.02 | locus YGR252W, strain gcn5, active compounds read low 1.06 | locus YHR013C, strain ard1, active compounds read low 0.995 | locus YHR027C, strain rpn1, active compounds read low 1.02 | locus YHR030C, strain SLT2, active compounds read low 1.01 and 1.04 | locus YHR079C, strain IRE1 (second series), active compounds read low 1.02 | locus YHR079C, strain IRE1, active compounds read low 1.04 | locus YHR094C, strain hxt1, active compounds read low 1 | locus YHR129C, strain ARP1, active compounds read low 1.01 | locus YHR142W, strain chs7, active compounds read low 1.02 | locus YHR200W, strain rpn10, active compounds read low 1.02 | locus YIL066C, strain RNR3, active compounds read low 1.02 | locus YIL073C, strain SPO22, active compounds read low 1.05 | locus YIL125W, strain kgd1, active compounds read low 1.03 | locus YIR030C, strain dcg1, active compounds read low 1.02 | locus YJL092W, strain hpr5, active compounds read low 1.02 | locus YJL095W, strain BCK1 (second series), active compounds read low 1.01 | locus YJL095W, strain BCK1, active compounds read low 1.03 | locus YJL115W, strain asf1, active compounds read low 1.02 | locus YJL129C, strain trk1, active compounds read low 1.04 | locus YJL134W, strain LCB3, active compounds read low 1 | locus YJL154C, strain vps35, active compounds read low 1.01 | locus YJL164C, strain tpk1, active compounds read low 1.01 | locus YJL166W, strain qcr8, active compounds read low 1.01 | locus YJL168C, strain set2, active compounds read low 1.01 | locus YJL187C, strain SWE1 (second series), active compounds read low 1.04 | locus YJR043C, strain POL32, active compounds read low 1.02 | locus YJR066W, strain TOR1, active compounds read low 0.959 | locus YJR075W, strain HOC1, active compounds read low 1.02
